Experimental data from ChEMBL document CHEMBL4513216, “Probing the Open Global Health Chemical Diversity Library for Multistage-Active Starting Points for Next-Generation Antimalarials” (ACS Infect Dis, 2020).
Screen size: about 69,000 compounds; about 8,600 (12%) showed an effect of 50% or more. The full list was thinned out, with strong results kept by preference.

These molecules were tested on Plasmodium berghei (assay: Screen against P. berghei liver stage (PbLuc), transformed with Luciferase, at 10uM). Settings: tested at 10 uM.
Assay type: functional, HepG2

Compound	INHIBITION
CN1C(=O)c2ccc(NC(=O)CSc3ccc4c(c3)CCC4)cc2C1=O	11.5%
Cc1cc2c(=O)n3c(nc2s1)CCN(C(=O)c1scnc1C)CC3	40.9%
Cc1ccc(OCC2CCCN(c3cc(C(N)=O)ccn3)C2)cc1 (centres undefined)	26.5%
Cc1nc(N2CCCC2)nc2c1CCN(C(=O)N1CCCC1)CC2	-23.3%
COc1c(C(=O)NCc2cccnc2)nnn1Cc1ccccc1	2.69%
Cc1ccc(CN2CCN(Cc3ccc(N(C)C)nc3)CC2=O)cc1C	44%
CCNc1nc2cn(-c3ccc(CC)cc3)c(=O)c-2c[nH]1	-14.245%
CC(C)c1cc(C2CCCN2C(=O)CN2C(=O)CCNC2=O)no1 (centres undefined)	5.91%
COCCN1C[C@@H]2[C@@H](OC)CCN(Cc3ccco3)[C@@H]2C1	22.2%
CSC1(CNC(=O)NCc2sccc2C)CCOCC1	30.4%
Cc1ccc2c(ccn2CCC(=O)NC[C@@H]2CCCN3CCCC[C@H]23)c1	-3.95%
CCN(CC)S(=O)(=O)c1cccc(C(=O)N(C)Cc2ccsc2)c1	-61.4%
CCc1nc(CN2CCCN(CC(O)c3ccccc3)CC2)no1 (centres undefined)	-11.4%
Cc1n[nH]c(C)c1CC(=O)N1CCC(O)(CN2CCOCC2)C1 (centres undefined)	-23.55%
O=C1C(n2nnc(-c3ccsc3)n2)CCN1CC(F)(F)F (centres undefined)	-35.9%
CCOc1ccnc(N2CCCN(c3nc(CC)ns3)CC2)n1	-12.5%
CCN(C)c1ncnc2c1CCN(C(=O)NCc1cccnc1)CC2	-75.9%
Fc1ccc(CN2CCO[C@H]3[C@H](OCc4ccncc4)CC[C@@H]32)cc1	92.8%
CCN(CC)C(=O)Cn1ccc2cc(NC(=O)NC3CC3)ccc21	-22.91%
Cc1nnc(N2C[C@H]3OCC[C@H]3[C@H](C(=O)NCC3CC3)C2)s1	66.9%
Cc1cc(C)n(CC2CN(Cc3noc(C4CC4)n3)CCO2)n1 (centres undefined)	-37.7%
Cc1cc(C(=O)NCc2ccnc(N3CCN(C)CC3)c2)no1	17.34%
Cc1nnc(N2C[C@H](OCC3CCCC3)[C@H]3OCCC[C@H]32)s1	-34.7%
CC(=O)N1CCN(CC=C(C)C)CC1	19.1%
COc1ccccc1CN1C[C@@H]2CN(Cc3cccnc3)CCO[C@@H]2C1	20.1%
Cn1cc(CN2CC[C@]3(C[C@H](OCc4ccccn4)CO3)C2)cn1	69.6%

Compound	INHIBITION
Cc1nc(C)c(CC(=O)Nc2nc(C)c(C)s2)c(=O)[nH]1	21.1%
CCN1CCN(C(=O)c2ccc3c(c2)NC(=O)CN3)[C@H]2CS(=O)(=O)C[C@H]21	73%
Cc1ccccc1C1(C(=O)NCCN2CCC(C)CC2)CCOCC1	55.1%
CC(=O)N(C)c1nc(CN2CCN(c3nccs3)CC2)cs1	38.3%
CC(C)Cn1cc(NCc2cscn2)cn1	-24.5%
CN(C)C(=O)CNC(=O)c1cc2ccccc2nc1N1CCCC1	42.3%
COc1cccc(CN(C)C(=O)CSc2ccc3c(c2)OCCO3)c1	-45.8%
CCn1nc2c(cc1=O)CN(Cc1nc(N)c3ccccc3n1)CC2	15.8%
C[C@@H]1CN(S(=O)(=O)N2CCOCC2)C[C@@]1(O)C1CC1	38.75%
CC(=O)c1ccc(NC(=O)C(C)Cn2cc(Br)cn2)cc1 (centres undefined)	-37.6%
CCC(C)CS(=O)(=O)NC(=O)C1CC1 (centres undefined)	2.39%
Cc1cc(CN(Cc2cccnc2)CC2CCCO2)on1 (centres undefined)	48.2%
O=C(CO)N1CCC2(CC1)CC(=O)N(Cc1cc(F)cc(F)c1)C2	8.99%
NCC1[C@H]2CN(Cc3cccc(Cl)c3)C[C@@H]12 (some centres undefined)	13.7%
Cc1cc(C)c2cc(C(=O)N3CCN(Cc4ccco4)CC3)[nH]c2c1	9.04%
O=C(c1ccc2[nH]nnc2c1)N1CC[C@H](O)[C@]2(CCCO2)C1	1.62%
CS(=O)(=O)Cc1ccc(C(=O)N2CCCC(n3cncn3)C2)o1 (centres undefined)	25.8%
c1cc(CNCc2ccnc(N3CCCC3)c2)c2c(c1)OCCCO2	98.3%
Cn1cnc2cc(C(=O)NS(=O)(=O)CC3CCCC3)ccc21	-20.6%
Cc1cccc(NC2CCc3c2[nH]c(=O)n(C2CCCCC2)c3=O)c1C (centres undefined)	84%
COc1ccc(CNCc2c(C(C)C)nn(C)c2N(C)C)cn1	19.2%
Cn1cnnc1-c1ccnc(NCc2ccccc2)c1	57.7%
CC(C)c1ccc(C(N)c2cccs2)cc1 (centres undefined)	75.6%
Cc1cc(C)n(CC2CCCN2CC(=O)N(C)CCC#N)n1 (centres undefined)	36.1%
CC(C)(C)c1ccc(C2(C(=O)NCCS(C)(=O)=O)CC2)cc1	62.3%
COCC1CC2(CCN(Cc3ccco3)CC2)CN1C(C)C (centres undefined)	14.6%

Compound	INHIBITION
CCc1nnc2n1CCN(C(=O)c1ccnc(N(C)C)c1)C2	19.2%
Cn1cc(CN2CCCC3(CCCN3S(C)(=O)=O)C2)cn1 (centres undefined)	-3.41%
CC(C)(C)n1ncc2c1NC(=O)CC2c1ccccc1 (centres undefined)	5.65%
COCC(=O)NCC1Cn2nnc(-c3ccncc3)c2CO1 (centres undefined)	-4.02%
CCc1c(C(=O)N2CCN(c3cnccn3)CC2)cnn1C(C)(C)C	-0.219%
O=C(Nc1ncn(CC(=O)N2CCCCCC2)n1)C1CCCC1	2.7%
CC(C)(C)NC(=O)NCc1cnn2ccccc12	35.2%
CCn1c(CC2CCN(C(=O)C3CCOC3)CC2)nn(C)c1=O (centres undefined)	56.1%
O[C@H]1[C@H](n2cc(-c3ccccn3)nn2)c2ccccc2C12CCNCC2	-110%
O=C(c1ccsc1)N1CCO[C@@H]2CN(Cc3nccs3)C[C@@H]2C1	42.1%
c1ccc(Cc2noc(CN3CCc4c(ncn4C4CC4)C3)n2)cc1	0.411%
CCc1ccc(CN2C[C@H](OCC(=O)N(C)C)[C@H]3COC[C@H]32)o1	26.5%
CNC(=O)c1sc2ccccc2c1CC1CCCCN1Cc1ncc[nH]1 (centres undefined)	42.2%
Cc1cnn(CC(C)NCc2ccc(-n3cccn3)cc2)c1 (centres undefined)	-1.58%
O=C(c1cscn1)N1CCC2(CN(Cc3ccoc3)C2)C1	34.4%
CSCc1cccc(S(=O)(=O)N2CCC(C)CC2)c1	32.4%
COc1c(C2CCCN2C(=O)c2cccnc2N(C)C)c(C)nn1C (centres undefined)	23.4%
Cc1nc(COC[C@@H]2CC[C@H]3[C@H](CCN3c3ncccn3)O2)cs1	46.6%
CCc1ncc2c(n1)CN(Cc1nnc(C(C)C)o1)CC2	30.3%
CCc1nc2n(n1)CC(NCc1nc(Cc3ccccc3)no1)CC2 (centres undefined)	19.6%
COC(=O)CC1CCN(C(=O)Nc2ccc(-c3ccn[nH]3)cc2)C1 (centres undefined)	37.7%
O=C1N(CC2CC2)CCC12CCN(Cc1ccoc1)CC2	11.2%
COCC(=O)NC(CC(C)C)c1nc2cccnc2n1C (centres undefined)	-0.232%
COCC1CN(C(=O)Nc2cc(Cl)cc(Cl)c2)CCO1 (centres undefined)	-42.9%
O=S(=O)(NCCCn1cncn1)c1ccc2c(c1)CCO2	44.9%
CCOCC(O)CN1CCN(C(=O)C2CCCC2)CC1 (centres undefined)	-19.4%

Compound	INHIBITION
N#Cc1cccnc1NCc1cccnc1N1CCCCC1	51.7%
COc1cccc2c1OCC(NCc1cnn(-c3ccccc3F)c1)C2 (centres undefined)	53.8%
COc1ccc(C2Nc3cc(Cl)ccc3C3=NCCN32)cc1OC (centres undefined)	72.8%
O=C(CSCC1CC1)N1CCc2[nH]nc(COc3ccccc3)c2C1	11.9%
O=C(NCCc1cccs1)[C@H]1CO[C@H]2CCN(CC3CC3)C[C@H]2C1	17.7%
CCc1nnc(CNC(=O)CCN2CCN(c3cccc(C)c3)CC2)s1	52.1%
Cc1nn(-c2ccccc2)cc1C(=O)N1CCCC(n2cccn2)C1 (centres undefined)	66.4%
CCCc1ccc(OC23CCCN(CC2)C3)c(OC)c1 (centres undefined)	14.9%
CCn1cc(CNc2ccc(N(C)CCOC)cn2)cn1	57.2%
CC(C)Oc1ncnc2c1CCN(Cc1ccc(F)cc1)CC2	60.3%
CNS(=O)(=O)CCNC(=O)[C@@]12CNC[C@@H]1CN(C1CCCC1)C2	28.7%
COCCN1CCc2nc(SCc3ccc(F)cc3)[nH]c(=O)c2C1	56.3%
O=C(NCc1cc[nH]n1)NCC(O)c1ccc(F)c(F)c1 (centres undefined)	-48.4%
Cc1csc(NC(=O)c2cccnc2N2CCOCC2)n1	-3.39%
NC(=O)c1c(NC(=O)C2CCCO2)sc2c1CCc1ccccc1-2 (centres undefined)	-57.9%
Cc1ccc(CN2CC[C@@H](O)[C@@H]2Cc2cnn(C)c2)o1	22.9%
CCc1nc(CN2CCN(C(=O)N3CCCCC3)CC2)cs1	-2.53%
CC(=O)N1CCC2(CC1)CCN(C(=O)c1ccc(F)c(C(F)(F)F)c1)C2	12.4%
CCN1CCCC(O)(CN(C)Cc2c(C)nn(C)c2C)C1 (centres undefined)	42.4%
Cc1nc(CCCNC(=O)Nc2cc(F)cc(F)c2)n[nH]1	55.5%
CC(NCC(F)(F)F)c1ccc(S(C)(=O)=O)c(F)c1 (centres undefined)	-45.3%
O=C(C1CCOC1)N1C[C@H]2CN(Cc3cccc(F)c3)C(=O)[C@H]2C1 (some centres undefined)	34.9%
Cc1cc(-c2cnc(NC3CC3)nc2-c2ccc(C)o2)on1	39.2%
CN(C)C(=O)[C@H]1C[C@H]2CN(S(=O)(=O)c3ccccc3)C[C@@H]1O2	33.4%
Fc1cnc(N2CC[C@@H]3O[C@@H](COCc4ccccn4)CC[C@@H]32)nc1	18.5%
CCOC(=O)CCCNc1nc(C(C)(C)C)nc2c1cnn2C	27.9%
